# Source: PubChem BioAssay (National Center for Advancing Translational Sciences (NCATS))
# G9a inh = G9a (human) methyltransferase inhibition; Potency, µM (highest dose often 102 µM), inactives show at the highest dose activity, negative = inhibition, actives largely listed as inhibitors; actives 8.8% (n = 350,000); G9a H3K9 monomethylation, AlphaScreen, 2 h; Q96KQ7; also: potency is read from the fitted curve at half-maximal effect; % is scaled to controls: 0 for no effect and ±100 for the full control effect; nearly all actives have a fitted effect of over 75% in size
#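 Signal arises when biotinylated H3K9 peptide, once monomethylated, bridges streptavidin donor and antibody-captured acceptor beads. Enzyme at 20 nM was preincubated 15 min with test compounds; peptide 500 nM and SAM 20 uM then reacted for 2 h.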
# HP1b chromo inh = blocks HP1-beta chromodomain binding to methylated histone tails; P83916; AlphaScreen HP1-beta / biotin-H3K9me3 peptide binding; Potency, µM (top dose mostly 114 µM), inactives show at the highest dose activity change, negative = inhibition, actives largely listed as inhibitors; actives 0.56% (n = 390,000); also: potency is read from the fitted curve at half-maximal effect; nearly all actives have a fitted effect of over 70% in size
#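 Compound inhibition of the preformed complex between 50 nM HP1-beta and 50 nM biotinylated H3K9me3 peptide was read by AlphaScreen. Buffer was PBS pH 7.4 with 0.01% Tween-20. Incubations ran 30 min at room temperature, with 10 ug/mL donor/acceptor beads.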
# CtBP-E1A inh = inhibitors of CtBP/E1A interaction | AlphaScreen GST-E1A/His-CtBP binding, 1536-well; stronger effect = lower value | activity change, % (no concentration beside the values) | actives 0.49% (n = 340,000); in the data active = activity change below about -65%; inconclusive = mostly about -30% to -63%; also: % is scaled to controls: 0 for no effect and ±100 for the full control effect
#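 Homogeneous bead-based format: GST-tagged E1A captured on glutathione donor beads, His-tagged CtBP on nickel acceptor beads; compounds precede bead addition by 2 h at 37 °C.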
# JMJD2A Tudor = inhibitors of human JMJD2A Tudor domain. O75164. AlphaScreen JMJD2A-Tudor / H3K4me3 peptide binding. Potency, µM (titrated, usually from 114 µM), for the others: top-dose activity change, negative = inhibition, usual class: inhibitors. actives 4.4% (n = 390,000). AID 504339; also: potency is read from the fitted curve at half-maximal effect; % is scaled to controls: 0 for no effect and ±100 for the full control effect; nearly all actives have a fitted effect of over 50% in size
# BAZ2B inh = inhibitors of human BAZ2B bromodomain; actives 4.4% (n = 360,000); AlphaScreen BAZ2B-H3K14Ac peptide displacement; AID 504333; Potency, µM (top dose mostly 114 µM), inactives show at the top dose activity change, negative = inhibition, most hits filed as inhibitors; Q9UIF8; also: potency is read from the fitted curve at half-maximal effect; % is scaled to controls: 0 for no effect and ±100 for the full control effect; nearly all actives have a fitted effect of over 60% in size
#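 Compounds, titrated to a top concentration of 110 uM, were incubated 30 min at room temperature with preformed BAZ2B/acetyl-K14 H3 peptide complex (50 nM each). Proximity signal was measured by AlphaScreen after 20 min with beads.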
# Six1-Eya2 inh = blocks human Six1 binding to Eya2; Q15475+O00167; AlphaScreen GST-Six1/His-Eya2 binding, biochemical; stronger effect = lower value; activity change, % (no concentration beside the values); actives 0.56% (n = 360,000); in the data active = activity change below about -65%; inconclusive = mostly about -30% to -63%; also: % is scaled to controls: 0 for no effect and ±100 for the full control effect
# Target sequence (O00167 whole entry, looked up): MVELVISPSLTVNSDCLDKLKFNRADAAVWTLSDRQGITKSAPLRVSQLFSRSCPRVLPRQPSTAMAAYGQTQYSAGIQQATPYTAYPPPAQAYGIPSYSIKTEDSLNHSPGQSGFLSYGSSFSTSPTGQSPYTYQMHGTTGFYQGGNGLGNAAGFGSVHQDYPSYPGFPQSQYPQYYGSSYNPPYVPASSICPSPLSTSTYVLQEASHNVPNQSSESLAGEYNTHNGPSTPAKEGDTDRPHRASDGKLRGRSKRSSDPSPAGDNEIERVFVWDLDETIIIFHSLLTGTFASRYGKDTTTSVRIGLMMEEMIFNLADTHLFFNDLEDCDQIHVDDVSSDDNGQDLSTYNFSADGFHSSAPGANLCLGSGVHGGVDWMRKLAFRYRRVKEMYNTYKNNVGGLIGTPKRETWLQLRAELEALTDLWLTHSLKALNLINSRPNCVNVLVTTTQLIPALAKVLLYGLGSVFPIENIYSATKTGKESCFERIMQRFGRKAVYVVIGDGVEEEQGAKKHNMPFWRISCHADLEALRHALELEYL
# Target sequence (Q15475 whole entry, looked up): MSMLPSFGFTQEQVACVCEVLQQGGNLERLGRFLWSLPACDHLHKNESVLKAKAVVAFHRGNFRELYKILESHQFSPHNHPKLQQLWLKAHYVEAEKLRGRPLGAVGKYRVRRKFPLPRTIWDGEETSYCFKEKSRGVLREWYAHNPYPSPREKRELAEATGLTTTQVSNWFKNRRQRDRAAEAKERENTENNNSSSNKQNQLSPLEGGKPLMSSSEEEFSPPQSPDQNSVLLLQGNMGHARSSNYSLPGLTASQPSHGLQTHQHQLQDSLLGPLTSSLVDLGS
#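 Compounds are tested against tagged Six1 and Eya2 proteins bridged by glutathione donor and nickel acceptor beads; after a one-hour incubation at 37 °C without light, AlphaScreen emission is recorded.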
# * = called active by the depositor; ? = inconclusive; · = no result given; ! = not confirmed by another sample; [ ] = remark or other dose. An excerpt weighted towards active compounds, which were near 10% of everything screened. Unless noted, calls follow the shape of the dose curve; as a rule, active = well fitted inhibition curve with a large enough effect; inconclusive = small, poorly fitted or top-dose-only effect; inactive = no such curve, though single readings can be large or run the other way.
SMILES,G9a inh,HP1b chromo inh,CtBP-E1A inh,JMJD2A Tudor,BAZ2B inh,Six1-Eya2 inh
CNCCCC1Sc2ccccc2Oc2ccccc21 (stereo not drawn),7.9µM*,-34%,0,8.9µM*,?,6
COc1ccc(-c2cc(C(=O)Nc3sc4c(c3C#N)CCCC4)no2)cc1OC,10µM*,-8%,·,2%,-1%,·
Nc1c(Cl)cc(N=Nc2ccccc2)cc1Cl,·,?,?,14µM*,·,?
CCc1cc(SC#N)ccc1N,-44%,38%,-20,-7%,3%,11
COc1cc(/C=C/c2cc(C(=O)O)c3ccccc3n2)cc(OC)c1O,-6%[59 µM],32%,-3,-8%,-36%,-5
O=C(Cn1c(=O)sc2ccccc21)Nc1ccc(O)cc1,-5%[59 µM],17%,0,-6%,-10%,4
C/C(=N\NC(=O)CNC(=O)c1cccnc1)c1cccc(O)c1,-7%,56%,·,-7%,1%,-9
O=C(COC(=O)c1ccco1)Nc1ccc(N2CCOCC2)cc1,22µM*,10%,-14,-14%,17%,9
Cc1oc2ncnc(N3CCOCC3)c2c1C(=O)N1CCN(c2cccc(C(F)(F)F)c2)CC1,-3%[59 µM],33%,·,-16%,7%[57.1 µM],·
COc1ccc2sc(/C=C/c3ccccc3O)[n+](C)c2c1,45µM*,0%,0,?,?,-11
O=C(C[C@@H]1C=C[C@H](NC(=O)Cc2ccccn2)[C@@H](CO)O1)NCCc1ccccc1,·,·,2,·,·,7
Cc1ccc(C(=O)CSc2ncnc3ccccc23)o1,25µM*,-2%,3,-4%,-20%,-5
O=C(CSc1nc(-c2ccccc2)no1)N1CCN(c2ccc(F)cc2)CC1,-3%[59 µM],30%,·,-1%,1%,·
CC(C)(C)S(=O)N1Cc2cc(C(=O)N3CCc4ccccc4C3)nc(-c3cccc(-c4cccnc4)c3)c2[C@@H]1CCO (stereo partly drawn),·,·,1,·,·,-13
COc1ccc(OC)c(N)c1,32µM*,?,13,?,50µM*,-16
CCNc1nc(NCC)nc(N(C)N)n1,27%,50%,?,28µM*,25µM*,?
CCOC(=O)c1sc(Nc2ccc(Br)cc2)nc1C,?,9%,0,56µM*,-26%,-5
CC(=O)N1CCN(CC(=O)Nc2sccc2C#N)CC1,52%,-12%,2,56µM*,-26%,16
CC(=O)Nc1ccc(N/C(C)=C/C(=O)c2cccnc2)cc1,-3%[59 µM],29%,23,-3%,-8%,21
COc1ccc(-c2nc(=S)[nH][nH]2)cc1,1.8µM*,79µM*,0,2.5µM*,6%,-6
N#Cc1nc(Cc2cccc3ccccc23)oc1NCc1ccc(F)cc1,25µM*,?,-1,?,?,-20
NS(=O)(=O)c1cccc(NC(=O)CCCNC(=O)c2ccc(Cl)cc2)c1,19%,18%,-19,-10%,-10%,-4
CCC(=O)N(CCC1(c2ccccc2OC)CCOC(C(C)C)C1)Cc1ccco1 (stereo not drawn),0%,-3%,-9,-20%,-39%,-11
CCc1nc2ccc(Cc3ccc4nc(CC)[nH]c4c3)cc2[nH]1,45µM*,45%,·,-10%,-14%,-13
COc1ccc(C(=O)/C(C#N)=N/Nc2ccc([N+](=O)[O-])cc2)cc1,2µM*,?,·,7.9µM*,7.1µM*,-7
SMILES,G9a inh,HP1b chromo inh,CtBP-E1A inh,JMJD2A Tudor,BAZ2B inh,Six1-Eya2 inh
CCOc1ccc(-n2c(-c3ccccc3)nnc2-c2ccccc2)cc1,9%,2%,-3,5%,0%,7
NC(=S)NN=Cc1nccc2c(C(F)(F)C(F)(F)C(F)(F)F)cccc12,·,·,16,·,·,-19
Cc1ccc(NC(=O)CSCC(=O)N2CCN(c3cccc(C(F)(F)F)c3)CC2)cc1,17%[2.33 µM],33%,6,-21%,-1%,-5
O=C(O)c1cc(-c2cccs2)nn1-c1ccccc1,45µM*,28%,-9,-4%,-38%,2
Cc1ccc(C(=O)NCCSc2c(C)[nH]c3ccccc23)cc1[N+](=O)[O-],50µM*,4%,0,?,?,-16
COCCCNC(=O)c1cc2c(=O)oc3ccc(C)cc3c2s1,4%[59 µM],36%,·,-2%,-5%,·
CCN1CCc2c(OCc3ccc(C)cc3)cccc2C1=O,45%,15%,-2,-10%,15%,13
CC(=O)NS(=O)(=O)c1ccc(N=c2ssc3c2-c2cc(C)ccc2NC3(C)C)cc1,?,-10%,0,?,?,13
O=C(COC(=O)Cc1c(F)cccc1Cl)Nc1nnc(-c2ccccc2)o1,14%[59 µM],40%,-4,-14%,0%,-19
CCCCN(C)CCNC(=O)c1ccc2c(=O)n(CCc3ccccc3)c(=O)[nH]c2c1,-4%[59 µM],25%,·,-11%,-1%,·
COC(=O)c1ccc(Cn2c(C)c(C(=O)Nc3cccc(Oc4ccccc4)c3)sc2=O)o1,·,·,-6,·,·,-8
CN(C)c1ccc(/C=C/c2ccc3ccccc3n2)cc1,45µM*,5%,·,?,50µM*,28
CCSS(=O)(=O)c1cccc2cccnc12,0.45µM*,?,-90*,1.1µM*,22µM*,-91*
N#C/C(=C/c1ccc(OCc2ccc(C(=O)O)cc2)cc1)C(=O)Nc1ccccc1,50µM*,1%,·,25µM*,79µM*,-3
COc1ccc(CNCc2ccc3ccccc3c2)c(OC)c1,11µM*,?,·,35µM*,?,5
O=C(CSc1n[nH]c(-c2ccco2)n1)Nc1ccc(F)cc1,6%,-6%,6,-18%,-4%,5
O=[N+]([O-])c1ccc(S(=O)(=O)CC(CN2CCOCC2)N2CCOCC2)cc1 (stereo not drawn),56µM*,30%,0,-5%,14%,4
O=C1C(=O)c2ncccc2-c2cccnc21,-118%[2.33 µM],·,·,·,·,·
CCCCOc1ccc(CC(=O)NO)cc1,28µM*!,44%,5,-6%,-24%,2
CN(C)c1ccc(NC(=S)NC(=O)/C=C/c2ccco2)cc1,-35%,17%,3,-17%,5%,6
COC(=O)Cn1c(=O)oc2ccc(C)cc21,-30%,-14%,7,32µM*,0%,14
